Our source for the activity, negative = cell killing values is PubChem BioAssay (NCATS).

Each structure is given as a SMILES string. Records with an inconclusive call do not appear. Values without a mark were called inactive. The call rests on the fitted dose curve; in most records, active means well fitted inhibition curve with a large enough effect; inconclusive means small, poorly fitted or top-dose-only effect; inactive means flat fitted curve, though single readings scatter.
On the % scale 0 is the no-effect control and ±100 the full control effect.

The experiment in a line: Drug repurposing screens with cells derived from glioblastoma tumor samples (AID 1345199). Further: nearly all actives have a fitted effect of over 40% in size. The note with it: GBM patient neurospheres viability, ATP luminescence, 48 h; at 45.9 µM (top of the series); tumour line D. The essentials: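 Four patient lines of CD133+ GBM neurospheres were screened at several concentrations; hits were retested in those lines plus three slower-growing GBM lines, using 48-hour treatment and ATP-based viability.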
As for `CS(=O)(=O)OCCCCOS(C)(=O)=O`, the activity, negative = cell killing was -5.18%. The same measure for `CN(C)C(=O)COC(=O)Cc1ccc(OC(=O)c2ccc(N=C(N)N)cc2)cc1`: 2.44%.

For `CC1=C(C)C(=O)C(C(CCCCCC(=O)O)c2ccccc2)=C(C)C1=O` (stereo unspecified), the activity, negative = cell killing was 17%.

Regarding `CCCc1cc(=O)[nH]c(=S)[nH]1`, the activity, negative = cell killing was -9.52%. The same measure for `CC[C@]1(O)C[C@H]2CN(CCc3c([nH]c4ccccc34)[C@@](C(=O)OC)(c3cc4c(cc3OC)N(C=O)[C@H]3[C@@](O)(C(=O)OC)[C@H](OC(C)=O)[C@]5(CC)C=CCN6CC[C@]43[C@@H]65)C2)C1`: -44.9%; for `CC1(C)CCC(C)(C)c2cc(NC(=O)c3ccc(C(=O)O)cc3)ccc21`: -17.2%. Regarding `N=C(N)c1ccc2cc(OC(=O)c3ccc(N=C(N)N)cc3)ccc2c1`, the activity, negative = cell killing is -17%. The same measure for `CCOC(=O)c1c(C)n(C)c2ccc(O)cc12`: -23.4%; for `CC(=O)Nc1ccc(O)cc1`: -3.31%; for `COc1cc2nc(N3CCN(C(=O)C4CCCO4)CC3)nc(N)c2cc1OC` (stereo unspecified): -6.51%. Take `Cc1ncc([N+](=O)[O-])n1CC(C)O` (stereo unspecified): the activity, negative = cell killing is 3.12%.
